Measured values published in PubChem BioAssay.
Several values for one entry are separate records, joined by “and”; a condition that tells them apart may be missing. Equal values may be shown once. Activity calls are given as the source filed them. Rule as the data show it, unless noted: active = inhibition above about 80%; inactive = the rest.

Assay: growth inhibition, single agent or in combination, cell-based, chromothripsis tumors, cisplatin or BGB combos (AID 1671449);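 also: cells exposed for 96 hours; 0% = vehicle DMSO and 100% = killing by high DMSO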
Conditions: LFS_MB_P medulloblastoma cells, measured here: combination with BGB IC20, at 0.005 µM

SMILES	inhibition
O=c1[nH]cc(F)c(=O)[nH]1	0.419%
CCCCCCNC(=O)n1cc(F)c(=O)[nH]c1=O	-12% and -29.3%
Cn1cnc([N+](=O)[O-])c1Sc1ncnc2nc[nH]c12	-29.8% and -1.49%
CCn1cc(C(=O)O)c(=O)c2cc(F)c(N3CCN(C)CC3)cc21	13.2% and 24%

Same assay, conditions: LFS_MB_P medulloblastoma cells, measured here: combination with BGB IC40, at 0.005 µM

SMILES	inhibition
O=c1[nH]cc(F)c(=O)[nH]1	-26%
CCCCCCNC(=O)n1cc(F)c(=O)[nH]c1=O	-26.4% and -7.28%
Cn1cnc([N+](=O)[O-])c1Sc1ncnc2nc[nH]c12	-7.88% and -5.24%
CCn1cc(C(=O)O)c(=O)c2cc(F)c(N3CCN(C)CC3)cc21	-32.6% and 8.85%

Same assay, conditions: LFS_MB_P medulloblastoma cells, measured here: combination with BGB IC40, at 0.05 µM

SMILES	inhibition
O=c1[nH]cc(F)c(=O)[nH]1	-17%
CCCCCCNC(=O)n1cc(F)c(=O)[nH]c1=O	-34.3% and -13.5%
Cn1cnc([N+](=O)[O-])c1Sc1ncnc2nc[nH]c12	-1.05% and 8.34%
CCn1cc(C(=O)O)c(=O)c2cc(F)c(N3CCN(C)CC3)cc21	12.2% and 6.61%

Same assay, conditions: LFS_MB_P medulloblastoma cells, measured here: combination with cisplatin, at 0.5 µM, stronger effect = higher value

SMILES	inhibition
O=c1[nH]cc(F)c(=O)[nH]1	59.2%
CCCCCCNC(=O)n1cc(F)c(=O)[nH]c1=O	-48.8% and -55.1%
Cn1cnc([N+](=O)[O-])c1Sc1ncnc2nc[nH]c12	-41.8% and -13.7%
CCn1cc(C(=O)O)c(=O)c2cc(F)c(N3CCN(C)CC3)cc21	-21.7% and -50.8%

Same assay, conditions: LFS_MB_P medulloblastoma cells, measured here: combination with cisplatin, at 5 µM, stronger effect = higher value

SMILES	inhibition
O=c1[nH]cc(F)c(=O)[nH]1	-27.9%
CCCCCCNC(=O)n1cc(F)c(=O)[nH]c1=O	-34.6% and -25%
Cn1cnc([N+](=O)[O-])c1Sc1ncnc2nc[nH]c12	-15% and -14.9%
CCn1cc(C(=O)O)c(=O)c2cc(F)c(N3CCN(C)CC3)cc21	-2.03% and -14%

Assay: growth inhibition, single agent and combos, cell-based, chromothripsis tumors, cisplatin or BGB combos (AID 1671450);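 also: cells exposed to compound for four days; 0% = vehicle DMSO and 100% = cell killing by high DMSO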
Conditions: HDN33 neuroblastoma cells, BGB combo, at 5 µM, stronger effect = higher value

SMILES	inhibition
O=c1[nH]cc(F)c(=O)[nH]1	30.6%
CCCCCCNC(=O)n1cc(F)c(=O)[nH]c1=O	41.9% and 91.3%
Cn1cnc([N+](=O)[O-])c1Sc1ncnc2nc[nH]c12	27% and -4.71%
CCn1cc(C(=O)O)c(=O)c2cc(F)c(N3CCN(C)CC3)cc21	-18.6% and 9.99%

Same assay, conditions: HDN33 neuroblastoma cells, at 0.5 µM, stronger effect = higher value

SMILES	inhibition
O=c1[nH]cc(F)c(=O)[nH]1	16.5% (inactive)
CCCCCCNC(=O)n1cc(F)c(=O)[nH]c1=O	-22% (inactive) and -3.86% (inactive)
Cn1cnc([N+](=O)[O-])c1Sc1ncnc2nc[nH]c12	9.11% (inactive) and 3.47% (inactive)
CCn1cc(C(=O)O)c(=O)c2cc(F)c(N3CCN(C)CC3)cc21	-25.3% (inactive) and 3.48% (inactive)

Same assay, conditions: HDN33 neuroblastoma cells, cisplatin combo, at 5 µM, stronger effect = higher value

SMILES	inhibition
O=c1[nH]cc(F)c(=O)[nH]1	40.1%
CCCCCCNC(=O)n1cc(F)c(=O)[nH]c1=O	46.1% and 36.7%
Cn1cnc([N+](=O)[O-])c1Sc1ncnc2nc[nH]c12	18.8% and 16.9%
CCn1cc(C(=O)O)c(=O)c2cc(F)c(N3CCN(C)CC3)cc21	-42% and 24.3%

Same assay, conditions: HDN33 neuroblastoma cells, measured here: with BGB IC20 combination, at 0.5 µM, stronger effect = higher value

SMILES	inhibition
O=c1[nH]cc(F)c(=O)[nH]1	-26.4%
CCCCCCNC(=O)n1cc(F)c(=O)[nH]c1=O	-20.7% and 5.65%
Cn1cnc([N+](=O)[O-])c1Sc1ncnc2nc[nH]c12	3.66% and -16.5%
CCn1cc(C(=O)O)c(=O)c2cc(F)c(N3CCN(C)CC3)cc21	-16.6% and 0.157%

Same assay, conditions: HDN33 neuroblastoma cells, measured here: with cisplatin IC20 combination, at 0.5 µM, stronger effect = higher value

SMILES	inhibition
O=c1[nH]cc(F)c(=O)[nH]1	0.453%
CCCCCCNC(=O)n1cc(F)c(=O)[nH]c1=O	-11.9% and -1.01%
Cn1cnc([N+](=O)[O-])c1Sc1ncnc2nc[nH]c12	5.32% and -7.32%
CCn1cc(C(=O)O)c(=O)c2cc(F)c(N3CCN(C)CC3)cc21	-28.5% and 3.55%

Same assay, conditions: HDN33 neuroblastoma cells, single agent, at 5 µM, stronger effect = higher value

SMILES	inhibition
O=c1[nH]cc(F)c(=O)[nH]1	42.5%
CCCCCCNC(=O)n1cc(F)c(=O)[nH]c1=O	90.7% and 52%
Cn1cnc([N+](=O)[O-])c1Sc1ncnc2nc[nH]c12	55.4% and 48.5%
CCn1cc(C(=O)O)c(=O)c2cc(F)c(N3CCN(C)CC3)cc21	-19.9% and 6.42%

Assay: growth inhibition, single agents and combos, ICB984, cell-based, cisplatin or BGB combos, synergistic combos for chromothripsis tumors (AID 1671451; call rule not given here;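 also: cells exposed for 96 hours before readout; 0% = vehicle DMSO and 100% = killing by high DMSO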)
Conditions: ICB984 medulloblastoma cells, drug combinations, BGB IC20 combo, at 0.005 µM, stronger effect = higher value

SMILES	inhibition
O=c1[nH]cc(F)c(=O)[nH]1	-34.1%
CCCCCCNC(=O)n1cc(F)c(=O)[nH]c1=O	-17.4% and -9.29%
Cn1cnc([N+](=O)[O-])c1Sc1ncnc2nc[nH]c12	-7.33% and 0.138%
CCn1cc(C(=O)O)c(=O)c2cc(F)c(N3CCN(C)CC3)cc21	-18.1% and 6.69%

Same assay, conditions: ICB984 medulloblastoma cells, drug combinations, BGB IC40 combo, at 0.005 µM, stronger effect = higher value

SMILES	inhibition
O=c1[nH]cc(F)c(=O)[nH]1	-27.4%
CCCCCCNC(=O)n1cc(F)c(=O)[nH]c1=O	-22.5% and -2.82%
Cn1cnc([N+](=O)[O-])c1Sc1ncnc2nc[nH]c12	-44% and -68.5%
CCn1cc(C(=O)O)c(=O)c2cc(F)c(N3CCN(C)CC3)cc21	-42.4% and -0.345%

Same assay, conditions: ICB984 medulloblastoma cells, drug combinations, BGB IC40 combo, at 0.05 µM, stronger effect = higher value

SMILES	inhibition
O=c1[nH]cc(F)c(=O)[nH]1	5.15%
CCCCCCNC(=O)n1cc(F)c(=O)[nH]c1=O	-29.3% and 7.79%
Cn1cnc([N+](=O)[O-])c1Sc1ncnc2nc[nH]c12	-15.3% and -11.2%
CCn1cc(C(=O)O)c(=O)c2cc(F)c(N3CCN(C)CC3)cc21	-41% and 23.4%

Same assay, conditions: ICB984 medulloblastoma cells, drug combinations, at 0.5 µM, stronger effect = higher value

SMILES	inhibition
O=c1[nH]cc(F)c(=O)[nH]1	0.32% (inactive)
CCCCCCNC(=O)n1cc(F)c(=O)[nH]c1=O	-42.7% (inactive) and -3.92% (inactive)
Cn1cnc([N+](=O)[O-])c1Sc1ncnc2nc[nH]c12	-19.6% (inactive) and -22.9% (inactive)
CCn1cc(C(=O)O)c(=O)c2cc(F)c(N3CCN(C)CC3)cc21	-41.8% (inactive) and -20.7% (inactive)

Same assay, conditions: ICB984 medulloblastoma cells, drug combinations, cisplatin combo, at 0.05 µM, stronger effect = higher value

SMILES	inhibition
O=c1[nH]cc(F)c(=O)[nH]1	5.15%
CCCCCCNC(=O)n1cc(F)c(=O)[nH]c1=O	-33.9% and 7.79%
Cn1cnc([N+](=O)[O-])c1Sc1ncnc2nc[nH]c12	-15.3% and -15.6%
CCn1cc(C(=O)O)c(=O)c2cc(F)c(N3CCN(C)CC3)cc21	-41% and 21.2%
